Source: PubChem BioAssay (NCATS)
Values without a mark were called inactive. How the calls were made is not given here.

system: HIV-1 nucleocapsid protein NCp7 (binding to TG oligonucleotide); assay: HIV Nucleocapsid (AID 346); details: HIV-1 NC / fluorescein-TGTGTGTG probe, fluorescence polarization;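 further: potency is for inhibitors that block NC binding and lower polarization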
Outline: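 Inhibition of nucleocapsid binding to single-stranded 5'-TGTGTGTG probe (10 nM) was measured by fluorescence polarization after 1 hr at room temperature with 100 nM protein under high-salt, zinc-containing, reducing conditions.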
Potency means the concentration at half of the fitted maximal effect.

Row | Structure (SMILES) | Potency [µM]
1 | CNc1ccnc(-c2ccccc2C(F)(F)F)n1 | > 20
2 | Cn1cc(-c2nc3cncnc3n(C3CC3)c2=O)c2ccccc21 | > 20
3 | N#Cc1ccccc1-c1ccc2ncnc(NCc3ccccc3)c2c1 | > 20
4 | O=S(=O)(c1ccccc1)N1CCC2(CCCN(c3ccncc3)C2)CC1 | > 20
5 | COc1ccccc1CNc1ncncc1-c1ccc2c(c1)OCO2 | > 20
6 | CCNc1ncc2nc(-c3ccc(Cl)cc3)c(=O)n(C[C@H]3CCCO3)c2n1 | > 4
7 | COc1ccccc1CN1CC[C@@]2(CCCN(C(=O)c3c(C)noc3C)C2)C1 | > 20
8 | O=c1c(-c2cccs2)nc2cnc(N3CCOCC3)nc2n1CCc1ccccc1 | > 20
9 | O=C(Oc1ccccc1)N1CCC2(CC1)CCN(c1ccccc1)CC2 | > 20
10 | COc1ccc(C(=O)N2CCC3(CC2)CN(c2ccc(-c4ccccc4)cc2)C3)cc1 | > 20
11 | O=c1cnc2cnc(Oc3ccccc3)nc2n1CCc1ccccc1 | > 20
12 | CN1CCN(c2ncc3nc(-c4cccc(C#N)c4)c(=O)n(Cc4ccc(F)cc4)c3n2)CC1 | > 20
13 | CC(=O)NCCNc1ncncc1-c1ccccc1CN(C)C | > 20
14 | COc1ccc(Oc2ncc3nc(CCc4ccccc4)c(=O)n(CCC#N)c3n2)cc1 | > 20
15 | Cc1ccccc1-c1cc(Nc2ccccc2)ncn1 | > 20
16 | CC(=O)N1CCC2(CCN(Cc3ccncc3)CC2)CC1 | > 20
17 | CN(C)C(=O)c1ccc(-c2ccc3ncnc(N(C)C)c3c2)cc1 | > 20
18 | O=C(c1ccncc1)N1CCC2(CCCN(c3ccccc3)C2)CC1 | > 20
19 | COC(=O)N1CCC2(CC1)CN(C(=O)Nc1cccc(C#N)c1)C2 | > 20
20 | O=C(Nc1cccc(F)c1)N1CC[C@@]2(CCCN(C(=O)c3ccco3)C2)C1 | > 20

Row | Structure (SMILES) | Potency [µM]
21 | O=C(c1ccco1)N1CCC2(CC1)CN(Cc1cc(C(F)(F)F)cc(C(F)(F)F)c1)C2 | > 20
22 | O=C(c1ccco1)N1CCC[C@@]2(CCN(Cc3nccs3)C2)C1 | > 20
23 | O=C(c1cccc(F)c1)N1CCC2(CCCN(c3ccccc3)C2)CC1 | > 20
24 | O=C(c1cc(C(F)(F)F)cc(C(F)(F)F)c1)N1CCC[C@@]2(CCN(Cc3ccncc3)C2)C1 | > 20
25 | O=C(Oc1ccccc1)N1CCC2(CCCN(c3ccncc3)C2)CC1 | > 20
26 | Cc1noc(C)c1C(=O)N1CCC2(CC1)CN(C(=O)Nc1cccc(F)c1)C2 | > 20
27 | COc1ccccc1CN1CCC2(CC1)CCN(C(=O)c1ccncc1)CC2 | > 20
28 | COc1cccc(-c2nc(N(C)Cc3ccco3)c3ccccc3n2)c1 | > 20
29 | Cc1nc2cnc(Nc3ccccc3)nc2n(CCC#N)c1=O | > 20
30 | Cc1cnc(CNc2nc(-c3cccc(NS(C)(=O)=O)c3)nc3ccccc23)cn1 | > 20
31 | CN(Cc1ccco1)c1ncnc2ccc(-c3ccoc3)cc12 | > 20
32 | COc1cccc(-c2nc(Nc3ccncc3)c3ccccc3n2)c1 | > 20
33 | CC(=O)NCCNc1ncnc2ccc(-c3cccc(NS(C)(=O)=O)c3)cc12 | > 20
34 | COc1ccccc1-c1cncnc1Nc1ccc(F)cc1 | > 20
35 | COc1ccccc1CNc1ncnc2ccc(-c3ccc(N(C)C)cc3)cc12 | > 20
36 | CS(=O)(=O)Nc1cccc(-c2cncnc2NCc2cccs2)c1 | > 20
37 | CCNc1ncc2nc(-c3cc(F)cc(F)c3)c(=O)n(C[C@H]3CCCO3)c2n1 | > 20
38 | CN(C)c1ccc(-c2cc(Nc3ccc(F)cc3)ncn2)cc1 | > 20
39 | O=C(c1cccc(F)c1)N1CCC2(CC1)CCN(c1ccccn1)CC2 | > 20
